Measurements from PubChem BioAssay (EPA / NIEHS).
Activity calls are given as the source filed them. The calls were made as follows: active = hit-call score of the fitted dose curve at least 0.9, where 1 is the maximum; inactive = score below 0.9.

Assay: APR_HepG2_MitoMass_24hr: Apredica 24-hour HepG2 Assay for Mitochondrial Mass (AID 2282912)
Details: high-content imaging, actives raise or lower the signal
Outline: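 HepG2, 24 hr dosing, 10 concentrations 0.39–200 uM in duplicate, DMSO 0.5% final. MitoTracker Red CMXRos 250 nM, 30 min pre-fix; 3.7% formaldehyde fix. Imaging-based fluorescence intensity; gain/loss fit vs DMSO baseline.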

AC50, active:
Clc1nc(Cl)c(Cl)c(Cl)c1Cl 102 µM
CCOc1cccc(-n2cc(C(=O)N3CCN(c4cc(C(=O)O)c5ccccc5c4)CC3)nc2-c2ccc(C)cc2)c1 104 µM

outcome, inactive:
O=c1[nH]c2ccc(S(=O)CCN3CCC(Cc4ccc(F)cc4)CC3)cc2o1 (stereo not given)
CC/C(=C\C(=N/O)C(N)=O)C(C)[N+](=O)[O-] (stereo not given)
COCCOCCOCCOC
CC(C)=CCCC(C)CCO (stereo not given)
Cn1cnc([N+](=O)[O-])c1Sc1ncnc2nc[nH]c12
CC(C)CC(C)(O)C#CC(C)(O)CC(C)C (stereo not given)
CCCCCCCCO
CCCCC(CC)COC(=O)CCCCCCCCC(=O)OCC(CC)CCCC (stereo not given)
C1=CCCC=CCCC=CCC1
CCOCCOCCOCCO
Cc1ccc(O)cc1
CNCc1ccc(NC(=O)c2c[nH]c3c2C(=O)CCC3)cc1
CCOCCO
Cn1c(=O)c2c(ncn2C)n(C)c1=O

Assay: APR_HepG2_p53Act_24hr: Apredica 24-hour HepG2 Assay for p53 Activation (AID 2282913);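 also: p53 protein immunofluorescence averaged per cell in HepG2 with Hoechst nuclei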
Details: high-content imaging, actives raise or lower the signal
Outline: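 HepG2 cells exposed 24 hr to compounds at 0.39–200 uM (10 concentrations, duplicate), final DMSO 0.5% v/v. After formaldehyde fixation and Triton permeabilization, p53 was immunolabeled (sheep anti-p53, Cy5 secondary) with Hoechst 33342 nuclear counterstain, then imaged by high-content fluorescence microscopy.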

outcome, inactive:
CC(C)CCO
CC/C(=C\C(=N/O)C(N)=O)C(C)[N+](=O)[O-] (stereo not given)
COCCOCCOCCOC
CC(C)CCCCCCCOC(=O)CCCCC(=O)OCCCCCCCC(C)C
Cn1cnc([N+](=O)[O-])c1Sc1ncnc2nc[nH]c12
CC(C)CC(C)(O)C#CC(C)(O)CC(C)C (stereo not given)
CCCCCCCCO
CCOCCOCCOCCO
Cc1ccc(O)cc1
CCOCCO
CC[C@H]1CC[C@H](NCc2cc3c(cc2OC)[C@H]2C[C@H]2C(=O)N3C)[C@H](c2ccccc2)N1

AC50, active:
Clc1nc(Cl)c(Cl)c(Cl)c1Cl 38.6 µM
O=C(OC[C@H]1O[C@@H](OC(=O)c2cc(O)c(O)c(OC(=O)c3cc(O)c(O)c(O)c3)c2)[C@H](OC(=O)c2cc(O)c(O)c(OC(=O)c3cc(O)c(O)c(O)c3)c2)[C@@H](OC(=O)c2cc(O)c(O)c(OC(=O)c3cc(O)c(O)c(O)c3)c2)[C@@H]1OC(=O)c1cc(O)c(O)c(OC(=O)c2cc(O)c(O)c(O)c2)c1)c1cc(O)c(O)c(OC(=O)c2cc(O)c(O)c(O)c2)c1 20.8 µM
CCCCC(CC)COC(=O)CCCCCCCCC(=O)OCC(CC)CCCC (stereo not given) 108 µM

Assay: APR_HepG2_CellCycleArrest_72hr: Apredica 72-hour HepG2 Assay for Cell Cycle Arrest (AID 2282914)
Details: high-content imaging, actives raise or lower the signal
Outline: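 HepG2 cells were exposed to compounds at 0.39–200 uM (0.5% v/v DMSO final, duplicates) for 72 hr, fixed in 3.7% formaldehyde, permeabilized and stained with Hoechst 33342. Nuclear DNA content was quantified by high-content imaging; gain or loss of signal was fitted bidirectionally against DMSO.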

outcome, inactive:
CC(C)CCO
COC(=O)c1c(Cl)c(Cl)c(C(=O)OC)c(Cl)c1Cl
CC/C(=C\C(=N/O)C(N)=O)C(C)[N+](=O)[O-] (stereo not given)
CC(C)=CCC/C(C)=C\CO
COCCOCCOCCOC
CC(C)CCCCCCCOC(=O)CCCCC(=O)OCCCCCCCC(C)C
Cn1cnc([N+](=O)[O-])c1Sc1ncnc2nc[nH]c12
CC(C)CC(C)(O)C#CC(C)(O)CC(C)C (stereo not given)
CC(=O)OCCC(C)C
O=C(OC[C@H]1O[C@@H](OC(=O)c2cc(O)c(O)c(OC(=O)c3cc(O)c(O)c(O)c3)c2)[C@H](OC(=O)c2cc(O)c(O)c(OC(=O)c3cc(O)c(O)c(O)c3)c2)[C@@H](OC(=O)c2cc(O)c(O)c(OC(=O)c3cc(O)c(O)c(O)c3)c2)[C@@H]1OC(=O)c1cc(O)c(O)c(OC(=O)c2cc(O)c(O)c(O)c2)c1)c1cc(O)c(O)c(OC(=O)c2cc(O)c(O)c(O)c2)c1
CCCCCCCCO
C1=CCCC=CCCC=CCC1
CCOCCOCCOCCO
O=C(CCCCCCCCc1cccnc1)N1CCC(C=C(c2ccccc2)c2ccccc2)CC1
Cc1ccc(O)cc1
CNCc1ccc(NC(=O)c2c[nH]c3c2C(=O)CCC3)cc1
CCOCCO
CC[C@H]1CC[C@H](NCc2cc3c(cc2OC)[C@H]2C[C@H]2C(=O)N3C)[C@H](c2ccccc2)N1
C[C@](N)(Cc1ccc(O)c(O)c1)C(=O)O
CC(C)(O)c1coc(S(=O)(=O)NC(=O)Nc2c3c(cc4c2CCC4)CCC3)c1
Cn1c(=O)c2c(ncn2C)n(C)c1=O
CCOC(=O)COc1ccc2c(c1)CC(NCC(O)c1cccc(Cl)c1)CC2 (stereo not given)

AC50, active:
Clc1nc(Cl)c(Cl)c(Cl)c1Cl 20 µM
O=c1[nH]c2ccc(S(=O)CCN3CCC(Cc4ccc(F)cc4)CC3)cc2o1 (stereo not given) 99.9 µM
CC(C)=CCCC(C)CCO (stereo not given) 0.0388 µM
CCOc1cccc(-n2cc(C(=O)N3CCN(c4cc(C(=O)O)c5ccccc5c4)CC3)nc2-c2ccc(C)cc2)c1 96 µM
CCCCC(CC)COC(=O)CCCCCCCCC(=O)OCC(CC)CCCC (stereo not given) 170 µM
Fc1ccccc1[C@@H](F)COC1CCC(Nc2ncnc3[nH]ncc23)CC1 (stereo not given in full) 50.1 µM
O=P(OC(CCl)CCl)(OC(CCl)CCl)OC(CCl)CCl 49.1 µM
CNS(=O)(=O)c1cc(C(=O)N2CCC(CCN3C4CCC3CC(n3c(C)nc5ccccc53)C4)(c3cccc(F)c3)CC2)c(Cl)cc1F (stereo not given) 78.9 µM
